The source of these data is PubChem BioAssay (NCI).

About 79,000 compounds went through this panel and 15% of them were active in at least one assay; those are over-represented in the sample as a whole. Unmarked numbers belong to inactive results. The source made the active and inactive calls. Cut-off read from the data, not from the text of the source: active = growth inhibition above about 70%; inactive = the rest. Where a SMILES comes first, the peptide text is derived from it. The star is where a group is joined. Cbz = O=C(OCc1ccccc1)*; Boc = CC(C)(C)OC(=O)*; OSu = O=C1CCC(=O)N1O*; Bn = c1ccc(C*)cc1

Experiment [1] is described as follows: NCI Yeast Anticancer Drug Screen. Data for the rad50 strain (AID 155).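 Note: 0% = growth of vehicle-only cultures of the same strain.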 Conditions: S. cerevisiae rad50 strain growth inhibition; at 50.0 µM; hits give high values. An outline of the steps: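 A DNA repair-deficient yeast mutant serves as the test organism; compound-induced growth inhibition is calculated against vehicle-treated cells.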
Experiment [2] is described as follows: NCI Yeast Anticancer Drug Screen. Data for the mec2-1 strain (AID 157). The conditions noted are these: S. cerevisiae mec2-1 strain, at 50.0 µM, hits give high values. The gist of the method:
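Growth inhibition is read against vehicle-treated controls after compound exposure of the mec2-1 yeast strain, which is defective in DNA damage repair or cell cycle control.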

Experiment [3] is described as follows: NCI Yeast Anticancer Drug Screen. Data for the sgs1 mgt1 strain (AID 161).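 Note: 0% = growth of cultures given vehicle only.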 The conditions noted are these: S. cerevisiae sgs1 mgt1 strain, at 50.0 µM, hits give high values. The gist of the method:
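Yeast cells carrying a defined DNA-repair defect were exposed to test compounds. Growth inhibition was measured relative to vehicle-treated controls.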

Experiment [4] is described as follows: NCI Yeast Anticancer Drug Screen. Data for the cln2 rad14 strain (AID 165).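 Note: 0% = growth equal to vehicle treated cultures.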 Conditions: S. cerevisiae cln2 rad14 strain, at 50.0 µM, hits give high values. The gist of the method: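 Growth inhibition, relative to vehicle-treated controls, is the read-out. The test organism is a yeast strain with defined genetic alterations, cln2 rad14.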
Experiment [5] in a line: NCI Yeast Anticancer Drug Screen. Data for the bub3 strain (AID 167). The conditions noted are these: S. cerevisiae bub3 mutant strain, at 50.0 µM, hits give high values. An outline of the steps: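 Inhibition values come from growth of compound-treated mutant yeast normalised to vehicle-treated controls.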
Experiment [6] is described as follows: NCI Yeast Anticancer Drug Screen. Data for the mlh1 rad18 strain (AID 175). Conditions: S. cerevisiae mlh1 rad18 strain growth inhibition; at 50.0 µM; hits give high values. An outline of the steps: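 Cells of a genetically altered yeast strain, deficient in DNA damage repair, were treated with compound. Their growth was then compared with that of vehicle-treated cultures to give inhibition.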

For `COC(=O)C1(F)C(=O)NC(=O)NC1OC` (stereo not given), the growth inhibition was 35.5% in experiment [1]; 16.6% in experiment [2]; 56.4% in experiment [3]; 10.3% in experiment [4]; 11.7% in experiment [5]; 31% in experiment [6].

Take `CCc1ccc2oc(-c3cc(O)c(-c4nc5cc(CC)ccc5o4)cc3O)nc2c1`: the growth inhibition in experiment [1] is -19.2%; in experiment [2], -25.9%; in experiment [3], -22.2%; in experiment [4], 1.1%; in experiment [5] it was -25.5%; in experiment [6], 12.6%.

`O=c1n(-c2ccccc2)c(=O)n2n1C1C3C4C3C2C2(F)C4C12` (stereo not given): the growth inhibition in experiment [1] is -6.95%; in experiment [2] it was 14.3%; in experiment [3], 19.9%; in experiment [4], 8.6%; in experiment [5] it was 7.75%; in experiment [6] it was 9.6%.

Consider `CC(=O)Oc1cc(C)ccc1C`, for which the growth inhibition in experiment [1] was -2.7%; in experiment [2], -0.5%; in experiment [3], -18.2%; in experiment [4], -55.5%; in experiment [5], -21.8%; in experiment [6] it was -0.35%.

As to `COc1ccc(/C=C2\CCN(C(C)=O)C2=O)cc1`, the growth inhibition in experiment [1] was 2.35%; in experiment [2] it was -2.65%; in experiment [3], -7.8%; in experiment [4] it was 2.6%; in experiment [5], 3.25%; in experiment [6] it was -10.7%.

Turning to `CC(=O)N(C)c1ccc(C)cc1`, the growth inhibition was -14.9% in experiment [1]; -1.05% in experiment [2]; -4.35% in experiment [3]; -27.6% in experiment [4]; -4.2% in experiment [5]; 7% in experiment [6].

For `O=C(CC(=O)N1CCOCC1)N1CCOCC1`, the growth inhibition in experiment [1] was 4.5%; in experiment [2], -14.8%; in experiment [3], 26.9%; in experiment [4], 7.9%; in experiment [5], 19.4%; in experiment [6] it was 7.45%.

For `O=C(CCc1cc(-c2ccc(F)cc2)n[nH]1)N(Cc1ccccc1)Cc1ccccc1`, the growth inhibition was -20.1% in experiment [1]; 11.2% in experiment [2]; -27.8% in experiment [3]; 2.25% in experiment [4]; -20.2% in experiment [5]; -9% in experiment [6].

Take `CCCCCCCCCCCCCCCC[N+](C)(C)Cc1ccccc1`: the growth inhibition is 99.2% (active) in experiment [1]; 99% (active) in experiment [2]; 99.3% (active) in experiment [3]; 99% (active) in experiment [4]; 98.8% (active) in experiment [5]; 98.9% (active) in experiment [6].

Regarding `Cc1c(O)c2cccc(-c3ccccc3)c2oc1=O`, the growth inhibition is 5.8% in experiment [1]; 17.5% in experiment [2]; 11.1% in experiment [3]; -6.3% in experiment [4]; -4.8% in experiment [5]; 17.6% in experiment [6].

As for `Nc1ccn(C2OC(COP(=O)(O)O)C(O)C2O)c(=O)n1` (stereo not given) (tested in a mixture with another compound), the growth inhibition in experiment [1] was -3.8%; in experiment [2] it was -4.25%; in experiment [3] it was -0.75%; in experiment [4], -44.4%; in experiment [5], 1.15%; in experiment [6], 14.1%.

For `CC(C)(C)OC(=O)NC(Cc1ccc(OCc2ccccc2)cc1)C(=O)NC(CCCCNC(=O)OCc1ccccc1)C(=O)NC(CCCCNC(=O)OCc1ccccc1)C(=O)ON1C(=O)CCC1=O` (stereo not given) (Boc-Tyr(Bn)-Lys(Cbz)-Lys(Cbz)-OSu; configuration not given here), the growth inhibition in experiment [1] was -1.85%; in experiment [2], 2.95%; in experiment [3] it was 6.6%; in experiment [4], 6.15%; in experiment [5], 8.6%; in experiment [6], 16.5%.

With `c1ccc(SC2CCSc3ccccc3C2Sc2ccccc2)cc1` (stereo not given), the growth inhibition in experiment [1] was 3.2%; in experiment [2] it was -14.7%; in experiment [3] it was 3.2%; in experiment [4], 3.65%; in experiment [5] it was 0.5%; in experiment [6] it was 11.2%.

In the case of `Cc1ccc(S(=O)(=O)Nn2nnnc2N)cc1`, the growth inhibition is -7.85% in experiment [1]; 11.7% in experiment [2]; -7.6% in experiment [3]; -4.4% in experiment [4]; -4.65% in experiment [5]; 7.25% in experiment [6].

For `CC(=O)NCCCOc1ccc(N)cc1`, the growth inhibition in experiment [1] was -3.7%; in experiment [2], 4.05%; in experiment [3], -0.4%; in experiment [4] it was -27.1%; in experiment [5], -2.3%; in experiment [6] it was -11.9%.

`COC1OC2COC(c3ccccc3)OC2C(OC)C1OC(=O)c1ccccc1` (stereo not given): the growth inhibition in experiment [1] is -3.05%; in experiment [2], 0.85%; in experiment [3], -14.1%; in experiment [4] it was -37.6%; in experiment [5], -2.05%; in experiment [6] it was 7.55%.

Regarding `Cc1c(-c2ccc(N)cc2)c(=O)oc2cc(O)ccc12`, the growth inhibition in experiment [1] is -8.65%; in experiment [2] it was -11.1%; in experiment [3], -2.2%; in experiment [4], 33%; in experiment [5], 8.1%; in experiment [6], 8.55%.

Turning to `O=C1Nc2cc(Cl)ccc2N=CC1NC(=O)C(c1ccccc1)c1ccccc1Cl` (stereo not given), the growth inhibition in experiment [1] is -33.1%; in experiment [2] it was -11.6%; in experiment [3], -6.15%; in experiment [4] it was -15.9%; in experiment [5], -6.8%; in experiment [6], -17.8%.

For `OCCOCCNc1ncnc2cc(Cl)ccc12`, the growth inhibition was -12.4% in experiment [1]; -14.7% in experiment [2]; 5.25% in experiment [3]; -14.2% in experiment [4]; 7.2% in experiment [5]; 4.2% in experiment [6].

On to `Cc1ccccc1N1CC2CC3C=CC2(C1)O3` (stereo not given), for which the growth inhibition was 8.5% in experiment [1]; 15.9% in experiment [2]; 16.8% in experiment [3]; -10.1% in experiment [4]; 1.35% in experiment [5]; 1.7% in experiment [6].
